According to PubChem BioAssay (NCI):
This is part of a sample that, as a whole, favours compounds with a hit. Of some 83,000 tested, about 20% had one in any assay.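 Compound tested at a single concentration for 48 hours in 96-well plates; a percent growth value below 10 was scored as active.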 Active and inactive are the calls of the source.

What was measured:
Experiment in all cases: NCI-60 one-dose screen, 48 h (100 = growth as untreated, 0 = no growth, -100 = all killed)
Conditions in all cases: 10 µM unless noted
DU-145 prostate = test system: DU-145 prostate
K-562 leukemia = test system: K-562 leukemia
MALME-3M melanoma = test system: MALME-3M melanoma
MDA-MB-231 breast = test system: MDA-MB-231 breast
RXF 393 renal = test system: RXF 393 renal
SF-268 CNS = test system: SF-268 CNS
SF-295 CNS = test system: SF-295 CNS
SF-539 CNS = test system: SF-539 CNS
UACC-257 melanoma = test system: UACC-257 melanoma
M14 melanoma = test system: M14 melanoma
HCT-15 colon = test system: HCT-15 colon
HT29 colon = test system: HT29 colon
SNB-75 CNS = test system: SNB-75 CNS
SNB-19 CNS = test system: SNB-19 CNS
U251 CNS = test system: U251 CNS
PC-3 prostate = test system: PC-3 prostate
SK-MEL-5 melanoma = test system: SK-MEL-5 melanoma
UACC-62 melanoma = test system: UACC-62 melanoma
LOX IMVI melanoma = test system: LOX IMVI melanoma
SK-MEL-28 melanoma = test system: SK-MEL-28 melanoma

Measured: growth

CC12CCC3C(C=CC4=C(N)C(=O)CCC43C)C1CCC2=O (stereo not given)
inactive: DU-145 prostate 62.4% | MALME-3M melanoma 70.8% | MDA-MB-231 breast 101% | RXF 393 renal 95.2% | SF-268 CNS 89% | SF-295 CNS 105% | SF-539 CNS 82.8% | UACC-257 melanoma 86.7% | M14 melanoma 79.5% | HCT-15 colon 73% | HT29 colon 51.2% | SNB-75 CNS 94.2% | SNB-19 CNS 103% | U251 CNS 54.2% | PC-3 prostate 46.5% | SK-MEL-5 melanoma 69.7% | UACC-62 melanoma 81% | LOX IMVI melanoma 60.6% | SK-MEL-28 melanoma 103%
active: K-562 leukemia -26.9%

CNC(=O)Oc1ccc(C(C)(C)C)cc1OC(=O)NC
inactive: DU-145 prostate 105% | K-562 leukemia 97.6% | MALME-3M melanoma 104% | MDA-MB-231 breast 105% | RXF 393 renal 108% | SF-268 CNS 105% | SF-295 CNS 98.6% | SF-539 CNS 103% | UACC-257 melanoma 92% | M14 melanoma 93.3% | HCT-15 colon 90.5% | HT29 colon 88.8% | SNB-75 CNS 91% | SNB-19 CNS 101% | U251 CNS 92.3% | PC-3 prostate 94% | SK-MEL-5 melanoma 98.9% | UACC-62 melanoma 99.6% | LOX IMVI melanoma 92.4% | SK-MEL-28 melanoma 107%

Nc1ccc(-c2nc3cc(F)ccc3[se]2)cc1F
inactive: DU-145 prostate 96.8% | K-562 leukemia 93% | MALME-3M melanoma 102% | MDA-MB-231 breast 42.3% | RXF 393 renal 82.6% | SF-268 CNS 80.8% | SF-295 CNS 87.6% | SF-539 CNS 86.9% | UACC-257 melanoma 98.1% | M14 melanoma 91.8% | HCT-15 colon 52.8% | HT29 colon 61% | SNB-75 CNS 76.6% | SNB-19 CNS 95.3% | U251 CNS 87.2% | PC-3 prostate 74.3% | SK-MEL-5 melanoma 82.1% | UACC-62 melanoma 71.9% | LOX IMVI melanoma 88.2% | SK-MEL-28 melanoma 115%

[Cl][Hg][c]1cc[c]([Hg][Cl])o1
active: K-562 leukemia 7.68% | MALME-3M melanoma -51.6% | HCT-15 colon -47.3% | U251 CNS -40.8% | LOX IMVI melanoma -10.3%
inactive: DU-145 prostate 70.6% | MDA-MB-231 breast 22.7% | RXF 393 renal 62.1% | SF-268 CNS 51.3% | SF-295 CNS 93.4% | SF-539 CNS 75% | UACC-257 melanoma 65.5% | M14 melanoma 14.8% | HT29 colon 30.9% | SNB-75 CNS 54.4% | SNB-19 CNS 15.4% | PC-3 prostate 51.3% | SK-MEL-5 melanoma 39.7% | UACC-62 melanoma 47.1% | SK-MEL-28 melanoma 49.1%

CCCCCCCCC(CO)NCCc1ccccc1 (stereo not given)
inactive: DU-145 prostate 102% | K-562 leukemia 80.7% | MALME-3M melanoma 109% | MDA-MB-231 breast 93.1% | RXF 393 renal 136% | SF-268 CNS 99.7% | SF-295 CNS 98.1% | SF-539 CNS 115% | UACC-257 melanoma 85.7% | M14 melanoma 92.5% | HCT-15 colon 102% | HT29 colon 73.6% | SNB-75 CNS 108% | SNB-19 CNS 102% | U251 CNS 93.3% | PC-3 prostate 73.5% | SK-MEL-5 melanoma 101% | UACC-62 melanoma 98.5% | LOX IMVI melanoma 103% | SK-MEL-28 melanoma 108%

[Cl][Hg][n]1c(-c2ccco2)nc2ccccc21
inactive: DU-145 prostate 97.3% | K-562 leukemia 78.8% | MALME-3M melanoma 119% | MDA-MB-231 breast 100% | RXF 393 renal 104% | SF-268 CNS 105% | SF-295 CNS 106% | SF-539 CNS 99.3% | UACC-257 melanoma 103% | M14 melanoma 86.1% | HCT-15 colon 92% | HT29 colon 104% | SNB-75 CNS 91.7% | SNB-19 CNS 93.1% | U251 CNS 91.5% | PC-3 prostate 98.5% | SK-MEL-5 melanoma 97% | UACC-62 melanoma 95.8% | LOX IMVI melanoma 15.4% | SK-MEL-28 melanoma 108%

c1cc2c(c3c1CCNC3)OCO2
inactive: DU-145 prostate 120% | K-562 leukemia 106% | MALME-3M melanoma 94.8% | MDA-MB-231 breast 100% | RXF 393 renal 104% | SF-268 CNS 102% | SF-295 CNS 96.4% | SF-539 CNS 105% | UACC-257 melanoma 78.5% | M14 melanoma 101% | HCT-15 colon 102% | HT29 colon 91.8% | SNB-75 CNS 86.8% | SNB-19 CNS 106% | U251 CNS 92.6% | PC-3 prostate 102% | SK-MEL-5 melanoma 101% | UACC-62 melanoma 100% | LOX IMVI melanoma 95.7% | SK-MEL-28 melanoma 109%

COc1cc(/C=C/[N+](=O)[O-])c([N+](=O)[O-])cc1OC
inactive: DU-145 prostate 38.6% | K-562 leukemia 10.9% | MALME-3M melanoma 11.7% | SF-268 CNS 48.3% | SF-295 CNS 107% | UACC-257 melanoma 65.7% | SNB-75 CNS 55.3% | SNB-19 CNS 96.3% | U251 CNS 15.7% | PC-3 prostate 51.5% | SK-MEL-5 melanoma 56.2% | SK-MEL-28 melanoma 38.4%
active: MDA-MB-231 breast -12.1% | RXF 393 renal -92.9% | SF-539 CNS -32.4% | M14 melanoma 7.35% | HCT-15 colon -45.2% | HT29 colon -66% | UACC-62 melanoma -7.94% | LOX IMVI melanoma -68.1%

COc1ccc(S(=O)(=O)Nc2c(/C=C\c3cc(OC)c(OC)c(OC)c3)ccc(OC)c2O)cc1OC
active: DU-145 prostate -10.2% | MDA-MB-231 breast 1.41% | SF-539 CNS -14.6% | M14 melanoma 9.05% | SK-MEL-5 melanoma -34.9%
inactive: K-562 leukemia 17.2% | MALME-3M melanoma 69.2% | RXF 393 renal 24.6% | SF-268 CNS 23.7% | SF-295 CNS 12% | UACC-257 melanoma 58.5% | HCT-15 colon 15.6% | HT29 colon 10% | SNB-75 CNS 43.8% | SNB-19 CNS 39% | U251 CNS 12.9% | PC-3 prostate 28.2% | UACC-62 melanoma 45.2% | LOX IMVI melanoma 21.6% | SK-MEL-28 melanoma 58.6%

COC(=O)C12CC(NC(=O)c3csc([C@@H](C[C@H](C(C)C)N(C)C(=O)[C@@H](NC(=O)[C@H]4CCCCN4C)C4CC4)OC(C)=O)n3)(C1)C2
inactive: MALME-3M melanoma 70% | RXF 393 renal 14.5% | SF-268 CNS 21.9% | UACC-257 melanoma 42.2% | M14 melanoma 14.8% | HCT-15 colon 14.1% | SNB-75 CNS 43.4% | SNB-19 CNS 39.6% | U251 CNS 11.8% | PC-3 prostate 23.4% | UACC-62 melanoma 58.6% | LOX IMVI melanoma 15.7% | SK-MEL-28 melanoma 60.1%
active: DU-145 prostate 4.38% | K-562 leukemia 7.65% | MDA-MB-231 breast -0.474% | SF-295 CNS 6.6% | SF-539 CNS -28.5% | HT29 colon -8.13% | SK-MEL-5 melanoma -22.5%

COC(=O)[C@H](C[C@H](Cc1ccccc1)NC(=O)c1csc([C@@H](C[C@H](C(C)C)N(C)C(=O)[C@@H](NC(=O)[C@H]2CCCCN2C)C(C)C)OC(C)=O)n1)NC(=O)OCc1ccccc1
active: DU-145 prostate -18.2% [8.5 µM] | K-562 leukemia 5.76% [8.5 µM] | MALME-3M melanoma -53.7% [8.5 µM] | MDA-MB-231 breast 5.23% [8.5 µM] | SF-295 CNS 8.4% [8.5 µM] | SF-539 CNS -21.7% [8.5 µM] | M14 melanoma -48.4% [8.5 µM] | HT29 colon -2.9% [8.5 µM] | SK-MEL-5 melanoma -13.3% [8.5 µM] | SK-MEL-28 melanoma -69.7% [8.5 µM]
inactive: RXF 393 renal 20.4% [8.5 µM] | SF-268 CNS 13.1% [8.5 µM] | UACC-257 melanoma 13.9% [8.5 µM] | HCT-15 colon 13.6% [8.5 µM] | SNB-75 CNS 22.7% [8.5 µM] | SNB-19 CNS 16.3% [8.5 µM] | U251 CNS 14.6% [8.5 µM] | PC-3 prostate 32.4% [8.5 µM] | UACC-62 melanoma 23.8% [8.5 µM] | LOX IMVI melanoma 13.8% [8.5 µM]

O=C(c1cccc(O)c1O)c1cn(Cc2ccc(F)cc2)c2cccc(O)c12
active: M14 melanoma -64.3% | UACC-62 melanoma 9.18%
inactive: DU-145 prostate 36.2% | K-562 leukemia 22.1% | MALME-3M melanoma 58.9% | MDA-MB-231 breast 39.1% | RXF 393 renal 70% | SF-268 CNS 26.3% | SF-295 CNS 41.9% | SF-539 CNS 13.8% | UACC-257 melanoma 34.4% | HCT-15 colon 27.8% | HT29 colon 94.5% | SNB-75 CNS 55.3% | SNB-19 CNS 37.3% | U251 CNS 31% | PC-3 prostate 39.2% | SK-MEL-5 melanoma 25.4% | LOX IMVI melanoma 29.3% | SK-MEL-28 melanoma 39.2%

CCCC[C@H](NC(=O)[C@H]1CCCN1C)C(=O)N(C)[C@H](C[C@@H](OC(C)=O)c1nc(C(=O)N[C@@H](Cc2ccccc2)C[C@H](C)C(=O)OCC)cs1)C(C)C
inactive: DU-145 prostate 12.8% | MALME-3M melanoma 49.5% | RXF 393 renal 25.3% | SF-268 CNS 25.8% | SF-295 CNS 13.3% | UACC-257 melanoma 46.1% | HCT-15 colon 19.1% | SNB-75 CNS 51.5% | SNB-19 CNS 38.4% | PC-3 prostate 13% | UACC-62 melanoma 43.4% | LOX IMVI melanoma 20.8% | SK-MEL-28 melanoma 71.3%
active: K-562 leukemia 9.85% | MDA-MB-231 breast 3.51% | SF-539 CNS 0.375% | M14 melanoma -12% | HT29 colon 1.99% | U251 CNS 8.61% | SK-MEL-5 melanoma -25.1%

COc1cc2c(cc1OCc1ccccc1)C(CC(C)C)=[N+](C)CC2
inactive: DU-145 prostate 93.6% | K-562 leukemia 67.2% | MALME-3M melanoma 85% | MDA-MB-231 breast 93% | RXF 393 renal 93.9% | SF-268 CNS 67.5% | SF-295 CNS 68.2% | SF-539 CNS 76.7% | UACC-257 melanoma 50% | M14 melanoma 99.1% | HCT-15 colon 99.4% | HT29 colon 63.3% | SNB-75 CNS 64.9% | SNB-19 CNS 69% | U251 CNS 49.1% | PC-3 prostate 62.8% | SK-MEL-5 melanoma 75.9% | UACC-62 melanoma 81.9% | LOX IMVI melanoma 91.1% | SK-MEL-28 melanoma 95.1%
